This passage reports z-score and composite z-score results from PubChem BioAssay.

The source made the active and inactive calls. Unless noted, how the calls were made is not given here.

Assay [1] can be described thus: compound effects on lung adenocarcinoma cell viability – A549, calcein-AM fluorescence, 48 h, basal, profiling panel (AID 1162). Further: test concentration not given here. The settings on record: higher = more signal.
A short description of assay [2]: compound effects on differentiated 3T3-L1 adipocyte viability – cell-based, 3T3-L1 adipocytes, calcein-AM fluorescence, 48 h, basal, profiling panel (AID 1163). Further: test concentration not given here. The conditions noted are these: 3T3-L1 adipocytes viability, higher = more signal.
Assay [3] in a line: compound effects on hepatocellular carcinoma cell viability – HepG2, calcein-AM fluorescence, 48 h, basal, profiling panel (AID 1164). Further: test concentration not given here. The conditions noted are these: higher = more signal.
Assay [4] can be described thus: compound effects on multiple myeloma cell viability – MM1S, calcein-AM fluorescence, 48 h, basal, profiling panel (AID 1165).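 Further: viability of MM1S multiple myeloma cells under basal unstimulated conditions; test concentration not given here.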 The settings on record: higher = more signal.
Assay [5] in a line: calcein-AM signal in unstimulated myeloma cells – cell-based, calcein-AM fluorescence, 48 h, PK04 Diversity Set, profiling panel (AID 1166).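 Further: cells grown under basal conditions without added stimulus; test concentration not given here.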 The settings on record: RPMI8226 myeloma viability, higher = more signal.
A short description of assay [6]: JC-1 mitochondrial signal, unstimulated HepG2 cells – cell-based, JC-1 fluorescence, 24 h, 100 nL compound, profiling panel (AID 1167). Further: test concentration not given here. The conditions noted are these: HepG2 mitochondrial potential, higher = more signal.
Assay [7] can be described thus: JC-1 mitochondrial signal, unstimulated adipocytes – cell-based, JC-1 fluorescence, 3T3-L1 adipocytes, 24 h, 100 nL compound, profiling panel (AID 1168). Further: test concentration not given here. The conditions noted are these: JC-1 mitochondrial fluorescence, higher = more signal, called active from +8 up or from −8 down.
Assay [8] in a line: JC-1 mitochondrial signal, unstimulated myeloma cells – cell-based, JC-1 fluorescence, RPMI8226, 24 h, 100 nL compound, profiling panel (AID 1169). Further: test concentration not given here. The settings on record: JC-1 mitochondrial potential fluorescence, higher = more signal.
A short description of assay [9]: JC-1 mitochondrial signal, unstimulated MM1S myeloma – cell-based, JC-1 fluorescence, 24 h, 100 nL compound, profiling panel (AID 1170). Further: test concentration not given here. The conditions noted are these: MM1S mitochondrial potential, higher = more signal.
The nature of assay [10]: resazurin metabolic signal in A549 cells – cell-based, resazurin fluorescence, 24 h, PK04 Diversity Set, profiling panel (AID 1171). Further: test concentration not given here. The conditions noted are these: A549 viability, higher = more signal, called active from +8 up or from −8 down. (The colour change of resazurin is a common sign of viable cells or microbes.)
Assay [11] is described as follows: resazurin metabolic signal in HepG2 cells – cell-based, resazurin fluorescence, 24 h, PK04 Diversity Set, profiling panel (AID 1172). Further: test concentration not given here. The settings on record: HepG2 viability, higher = more signal.
The nature of assay [12]: budding yeast growth changes without added modifier – OD600, strain BY4716, 24 h, basal condition, primary screen (AID 1173). The settings on record: S. cerevisiae BY4716 growth, OD600, 24 h; higher = more signal, called active from +8 up or from −8 down.
Assay [13] can be described thus: viability profiling in MM1S myeloma cells – cell-based, resazurin fluorescence, basal, 24 h, PK04 Diversity Set, profiling panel (AID 1174). Further: test concentration not given here. The settings on record: higher = more signal, called active from +8 up or from −8 down.
For assay [14], the target named is Dihydroorotate dehydrogenase (quinone), mitochondrial (Plasmodium falciparum (isolate 3D7)) (UniProt Q08210). As to the kind of experiment: inhibition of P. falciparum DHODH – biochemical, C-terminal His tag, absorbance 600 nm, primary screen (AID 1175).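 Further: recombinant parasite enzyme with a five histidine tag at its C terminus; test concentration not given here.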 The conditions noted are these: PfDHODH enzyme, DCIP absorbance 600 nm; higher = more signal, called active from +8 up or from −8 down.

Assay [15] can be described thus: inhibition of PAO1 biofilm formation – strain PAO1, LB-PBS medium, absorbance 600 nm, primary screen (AID 1176). Further: test concentration not given here. The settings on record: P. aeruginosa PAO1 growth/biofilm, A600, 12 h; higher = more signal.
The nature of assay [16]: growth modulation of vineyard yeast isolate – strain RM11-1a, OD600, basal, 24 h, primary screen (AID 1177).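 Further: cultures grown under basal conditions with no added stressor; test concentration not given here.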 The conditions noted are these: S. cerevisiae RM11-1a growth, OD600, 24 h; higher = more signal, called active from +8 up or from −8 down.
Assay [17] can be described thus: growth of efflux-deficient E. coli DRC39 – strain DRC39, OD650, 24 h, E. coli filamentation inducers, primary screen (AID 1178).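 Further: growth measured as culture turbidity by optical density at 650 nm; test concentration not given here.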 The conditions noted are these: E. coli DRC39 acrAB, higher = more signal, called active from +8 up or from −8 down.
Assay [18] can be described thus: growth of efflux-deficient E. coli DRC39 – strain DRC39, OD650, 48 h, E. coli filamentation inducers, primary screen (AID 1179).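 Further: screen aims at cell division blockers that make cells filament.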 The conditions noted are these: E. coli DRC39 delta-acrAB growth, higher = more signal, called active from +8 up or from −8 down.
A short description of assay [19]: viability profiling in RPMI8226 myeloma cells – cell-based, resazurin fluorescence, basal, 24 h, PK04 Diversity Set, profiling panel (AID 1180).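 Further: RPMI8826 multiple myeloma cell line at 5000 cells per well; test concentration not given here.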 The conditions noted are these: higher = more signal.
The target of assay [20] is E3 ubiquitin-protein ligase XIAP (Homo sapiens) (UniProt P98170). Put plainly: small molecules binding XIAP protein – biophysical, small-molecule microarray, fluorescence 635 nm, primary screen (AID 1181).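 Further: score merges 667 nm emission and signal to noise over triplicate slides.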 The settings on record: higher = more signal.
E3 ubiquitin-protein ligase XIAP (Homo sapiens), sequence (P98170 whole entry, looked up): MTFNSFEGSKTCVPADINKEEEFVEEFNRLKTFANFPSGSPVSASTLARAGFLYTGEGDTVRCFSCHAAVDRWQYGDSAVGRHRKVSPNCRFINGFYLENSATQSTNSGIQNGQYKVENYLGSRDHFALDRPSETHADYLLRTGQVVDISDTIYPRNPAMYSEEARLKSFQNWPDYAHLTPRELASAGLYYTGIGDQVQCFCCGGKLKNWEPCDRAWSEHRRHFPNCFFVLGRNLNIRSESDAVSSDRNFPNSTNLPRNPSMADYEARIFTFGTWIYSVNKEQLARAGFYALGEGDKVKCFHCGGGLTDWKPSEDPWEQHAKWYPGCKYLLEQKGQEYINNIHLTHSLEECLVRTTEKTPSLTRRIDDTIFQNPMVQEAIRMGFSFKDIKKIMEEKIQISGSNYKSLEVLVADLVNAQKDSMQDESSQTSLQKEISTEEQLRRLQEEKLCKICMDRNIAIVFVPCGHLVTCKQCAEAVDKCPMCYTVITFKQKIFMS

Dihydroorotate dehydrogenase (quinone), mitochondrial (Plasmodium falciparum (isolate 3D7)), sequence (Q08210 whole entry, looked up): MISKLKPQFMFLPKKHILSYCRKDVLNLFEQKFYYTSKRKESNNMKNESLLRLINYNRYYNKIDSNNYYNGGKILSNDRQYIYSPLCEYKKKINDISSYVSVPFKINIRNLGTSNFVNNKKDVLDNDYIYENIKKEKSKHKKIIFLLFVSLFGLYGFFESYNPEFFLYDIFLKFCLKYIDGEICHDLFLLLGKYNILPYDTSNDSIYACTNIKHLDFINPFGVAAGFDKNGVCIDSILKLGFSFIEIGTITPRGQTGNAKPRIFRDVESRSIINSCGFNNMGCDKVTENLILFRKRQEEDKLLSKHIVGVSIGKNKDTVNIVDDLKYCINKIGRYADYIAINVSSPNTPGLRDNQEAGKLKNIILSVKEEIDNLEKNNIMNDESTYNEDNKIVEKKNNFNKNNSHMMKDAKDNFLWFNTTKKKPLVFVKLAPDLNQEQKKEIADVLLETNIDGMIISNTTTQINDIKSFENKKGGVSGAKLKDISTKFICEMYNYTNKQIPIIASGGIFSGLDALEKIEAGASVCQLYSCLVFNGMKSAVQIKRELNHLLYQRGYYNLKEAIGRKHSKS

As for `O=C1O[C@H](c2ccccc2)[C@H](c2ccccc2)N2[C@H]1[C@@H](C(=O)Nc1nc3ccccc3s1)[C@]1(C(=O)Nc3ccccc31)[C@H]2c1ccc(O)cc1`, the z-score in assay [1] is -0.167; in [2], 0.657; in assay [3], -1.99; in assay [4], -3.38; in assay [5], -4.51; in [6], -3.78. In addition, the z-score is 0.032 (inactive) in assay [7]; -1.12 in assay [8]; -0.564 in [9]; -0.358 (inactive) in assay [10]; -0.166 in [11]; -0.373 (inactive) in assay [12]. In addition, the z-score in [13] is -2.72 (inactive); in assay [15], 1.18 (inactive); in assay [16] it was -0.393 (inactive); in assay [17] it was -0.797 (inactive); in assay [18] it was -1.24 (inactive); in assay [19] it was -2.81. Also, the composite z-score was 0.192 (inactive) in [14] and -0.127 in assay [20].

For `Cc1ccc(S[C@]2(C(=O)NCC(C)C)CC(=O)N(Cc3ccccc3Cl)[C@@H]2c2ccc(CO)cc2)cc1`, the z-score in [1] is 1.63; in assay [2] it was 0.114; in assay [3] it was -0.45; in assay [4], -0.226; in [5] it was 0.845; in [6], -0.595. In addition, the z-score is -0.254 (inactive) in assay [7]; -0.492 in assay [8]; 0.767 in assay [9]; -0.0989 (inactive) in assay [10]; -0.0675 in assay [11]; -0.511 (inactive) in [12]. Also, the z-score was 0.196 (inactive) in [13]; -0.205 (inactive) in [15]; 0.343 (inactive) in [16]; -0.115 (inactive) in assay [17]; -0.219 (inactive) in assay [18]; 0.405 in assay [19]. For the same compound, the results for the composite z-score in assay [14] and in assay [20] were -0.223 (inactive) and 0.012, respectively.

`CCOC(=O)C[C@H]1[C@H](OC(=O)c2ccc(-c3ccccc3)cc2)[C@@H](NC(=O)c2ccc3ccccc3c2)c2cc(OCCCO)ccc2N1C(=O)Cc1ccc(OC)cc1`: the z-score was 0.0289 in assay [1]; 0.965 in [2]; 0.0837 in assay [3]; -0.379 in assay [4]; 0.0182 in [5]; 2.96 in assay [6]. Also, the z-score was -0.000915 (inactive) in assay [7]; 0.462 in assay [8]; 0.189 in assay [9]; 0.24 (inactive) in assay [10]; 0.339 in assay [11]; -0.461 (inactive) in [12]. The z-score in assay [13] is 0.158 (inactive); in assay [15], -0.501 (inactive); in assay [16], -0.169 (inactive); in assay [17], 0.281 (inactive); in assay [18], 0.454 (inactive); in [19], 0.507. Besides, the composite z-score in [14] is -0.173 (inactive); in [20], 0.144.

Turning to `CN1C=C(C(=O)OCCS(C)(=O)=O)C(C(=O)OCCS(C)(=O)=O)=CC(CCCO)=CC1C1CC1` (stereo not given), the z-score in assay [1] was -0.731; in assay [2], 0.197; in assay [3], 1.23; in assay [4], 0.509; in assay [5], 0.535; in [6] it was 0.838. Further, the z-score in assay [7] was 0.448 (inactive); in [8] it was 0.326; in assay [9] it was -1.09; in assay [10], 0.129 (inactive); in assay [11], 0.427; in [12] it was -2.11 (inactive). The z-score is -0.16 (inactive) in assay [13]; -0.353 (inactive) in assay [15]; -0.558 (inactive) in assay [16]; 1.38 (inactive) in assay [17]; 1.29 (inactive) in [18]; 0.0101 in assay [19]. The composite z-score in assay [14] is -1.23 (inactive); in [20], -0.366.

For `O=C1N(CCS(=O)(=O)c2ccccc2)Cc2ccccc2C[C@]12N=C(c1ccc(OCCCO)cc1)O[C@@H]2c1ccccc1`, the z-score in assay [1] is 1.82; in assay [2], 1.36; in assay [3], 1.17; in [4], 0.835; in assay [5], -0.962; in assay [6], -0.589. The z-score in assay [7] is 0.603 (inactive); in assay [8] it was -1.08; in [9], 0.309; in [10] it was -3.17 (inactive); in assay [11] it was -1.08; in assay [12] it was 1.07 (inactive). In addition, the z-score in assay [13] is -2.68 (inactive); in assay [15], 0.0658 (inactive); in assay [16], 1.52 (inactive); in assay [17], -0.0937 (inactive); in [18], 1.28 (inactive); in [19] it was -1.99. Further, the composite z-score in assay [14] was -1.48 (inactive); in [20], 0.0191.

With `COCCOC(=O)N1C(=O)[C@@]2(c3cc(C#CCC(C(=O)OC)C(=O)OC)ccc31)[C@H](c1ccccc1OCCO)N1[C@H](c3ccccc3)[C@H](c3ccccc3)OC(=O)[C@H]1[C@@H]2C(=O)N1CCc2cc(OC)c(OC)cc2C1`, the z-score in assay [1] is 0.178; in assay [2] it was 1.76; in assay [3] it was -0.821; in assay [4] it was -0.906; in assay [5], -0.756; in assay [6], -0.0323. Besides, the z-score in assay [7] is 2.21 (inactive); in [8], -0.833; in assay [9], -0.702; in assay [10], 1.34 (inactive); in [11], 1.68; in [12], 0.983 (inactive). For the same compound, the z-score was 1.58 (inactive) in [13]; 1.45 (inactive) in [15]; 1.16 (inactive) in assay [16]; 0.252 (inactive) in assay [17]; -0.441 (inactive) in assay [18]; 1.78 in assay [19]. Besides, the composite z-score in assay [14] is -0.857 (inactive); in [20], 0.314.

Regarding `CN(C)C(=O)[C@@]1(CCC(=O)OC(C)(C)C)N=C(c2ccc(OCCCO)cc2)O[C@H]1c1ccccc1`, the z-score was -0.211 in assay [1]; 0.687 in assay [2]; -0.517 in [3]; 0.301 in assay [4]; -1.48 in assay [5]; 0.26 in assay [6]. Besides, the z-score is -0.58 (inactive) in [7]; -1 in assay [8]; 0.279 in assay [9]; 0.107 (inactive) in assay [10]; -0.299 in assay [11]; -0.757 (inactive) in assay [12]. Moreover, the z-score in [13] is -0.441 (inactive); in assay [15], 0.401 (inactive); in assay [16] it was -0.346 (inactive); in [17], 0.541 (inactive); in [18] it was -0.353 (inactive); in assay [19], 0.276. The composite z-score in assay [14] was -0.507 (inactive); in assay [20] it was -0.168.

Turning to `CCCNC(=O)[C@@H]1c2ccccc2C(=O)N(Cc2ccccc2)[C@H]1c1ccc(CO)cc1`, the z-score was 0.756 in [1]; 1.38 in [2]; 0.817 in [3]; -0.183 in [4]; 0.502 in assay [5]; 2.12 in [6]. Also, the z-score in assay [7] is -1.28 (inactive); in assay [8], -0.681; in assay [9] it was -0.549; in [10] it was 0.528 (inactive); in assay [11] it was -0.898; in assay [12], 0.215 (inactive). For the same compound, the z-score in assay [13] was 0.0254 (inactive); in assay [15], 1.27 (inactive); in [16] it was 0.797 (inactive); in [17], -0.229 (inactive); in assay [18], -0.969 (inactive); in [19], 0.477. Further, the composite z-score was 0.939 (inactive) in assay [14] and -0.276 in assay [20].
